In the library only some 2% were active in any assay of this set; here they are far more common.
PAX8 reporter: PAX8 transcriptional activity inhibition; 360,000 compounds, 1.2% hits; RMG-I TPO-luciferase reporter, SteadyGlo, 24 h; inhibition, % at 12.6 µM;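 active means mean replicate inhibition at least 60% with every replicate also reaching 60%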;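 further: luciferase light reporting Pax8 driven TPO promoter activity; plate controls were median of neutral control wells for no effect and mitoxantrone controls for full effect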
EWS-Fli inh: EWS/Fli transcriptional activity inhibition | 350,000 compounds, 0.67% hits | inhibition, % at 12.6 µM | A673 NR0B1-luciferase reporter, viability-normalised;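 active means mean inhibition of at least 50% after viability correction, with every replicate also passing that limit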;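 further: firefly luciferase signal divided by Alamar Blue viability fluorescence both relative to DMSO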
CF NFkB block: cystic fibrosis NF-kB activation inhibition | inhibition, % at 5 µM | KKLEB NF-kB-GFP reporter, PAF-induced, GFP fluorescence overnight | 360,000 compounds, 0.86% hits | AID 588850;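 active means at least 50% inhibition at 5 µM, scaled per plate between neutral and stimulator controls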;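 further: PAF is a Pseudomonas aeruginosa culture filtrate used as stimulus; plate controls were PAF-stimulated DMSO wells for no effect and unstimulated DMSO wells for full effect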
KKLEB tox: reduces viability of KKLEB cystic fibrosis airway cells; AID 602141; KKLEB CF airway cells viability, ATPlite luminescence, overnight; active compounds read low; cells stimulated with P. aeruginosa culture filtrate; 360,000 compounds, 0.36% hits; activity change (cytotoxicity), % at 5 µM;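 active means corrected activity change at or below -50% at 5 µM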
LGR2 inh: inhibitors of bursicon-induced Drosophila LGR2 receptor cAMP signaling; HEK293 LGR2, CRE-luciferase, bursicon-stimulated, 4 h; inhibition, % at 9.99 µM; 380,000 compounds, 0.35% hits; AID 720647;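 active means drop in luminescence signal, shown as inhibition above about 50% in the replicate tests, limit read from the data, passing the limit was not always enough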;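 further: agonist challenge used bursicon conditioned medium at about half maximal strength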
Shn3 3UTR inh: reduces Shn3 3'UTR luciferase signal in osteoblasts. Clone20 osteoblast Shn3 3'UTR firefly luciferase, 24 h. inhibition, % at 12.5 µM. 360,000 compounds, 0.52% hits;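 active means mean inhibition of at least 75% with every replicate also reaching 75%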;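 further: 0% = median of neutral control wells and 100% = pilot-screen positive control compound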
An asterisk follows results filed as active; . = no result given.

SMILES | PAX8 reporter | EWS-Fli inh | CF NFkB block | KKLEB tox | LGR2 inh | Shn3 3UTR inh
CCCCCCC[n+]1ccc(-c2cc[n+](CCCCCCC)cc2)cc1 | 85.6* | 2.6 | -1.5 | -1.5 | -1.3 | 75.8
COc1cc([C@@H]2c3cc4c(cc3[C@@H](OC)[C@H]3COC(=O)[C@H]23)OCO4)cc(OC)c1O | 21.4 | 62.6* | 15.5 | -15.5 | -19.7 | -4.6
Clc1ccc(C[n+]2c(-c3ccccc3)cc(-c3ccccc3)cc2-c2ccccc2)cc1 | 97.3* | 44.2 | 43.0 | -32.2 | 9.1 | 76.9
O=C(O)[C@@H]1[C@@H](CO)[C@@H]2Cn3c(ccc(-c4ccncc4)c3=O)[C@H]1N2C(=O)C1CCCC1 | . | 5.5 | . | . | -14.8 | .
CC(C)CC#Cc1ccc([C@H]2[C@@H](CO)N3CCCCN(C(=O)Cc4ccccn4)C[C@H]23)cc1 | -13.2 | 9.6 | . | . | -4.9 | .
COc1ccc(C#Cc2ccc([C@H]3[C@H]4CN(C(=O)Cc5cccnc5)CCCCN4[C@H]3CO)cc2)cc1 | 22.1 | -13.1 | . | . | -36.6 | .
O=C(Cc1cccnc1)N1CCCCN2[C@H](CO)[C@@H](c3ccc(C#CC4(O)CCCC4)cc3)[C@@H]2C1 | -1.1 | -0.3 | . | . | -1.8 | .
Cc1ccc(S(=O)(=O)NP(=O)(Oc2ccccc2)Oc2ccccc2)cc1 | . | 14.4 | 7.3 | -1.5 | 6.1 | -6.6
O=C(c1ccc(Cl)cc1)C1CCCN(Cc2cccc3ncccc23)C1 (stereo unspecified) | 20.5 | 33.4 | 4.3 | -11.8 | 3.0 | 85.5*
CC(=O)N1[C@@H]2c3ccc(-c4cccc(C(=O)N(C)C)c4)c(=O)n3C[C@H]1[C@H](CO)[C@H]2C(=O)O | . | -3.1 | . | . | 3.9 | .
O=C(c1ccc(CNS(=O)(=O)c2ccc(Br)cc2)cc1)N1CCC2(CC1)OCCO2 | 64.1* | 5.0 | 18.9 | -10.6 | 17.6 | 13.7
O=C(O)C[C@@H]1CC[C@H]2NC[C@@H](O)COC[C@@H]2O1 | 0.5 | -1.8 | . | . | 8.1 | .
CCn1c(O)c(C=Nc2ccc(N3CCOCC3)cc2)c(=O)n(CC)c1=S | 13.0 | . | 56.9* | -22.0 | . | 8.0
CC=Cc1ccc2n(c1=O)C[C@H]1[C@H](CO)[C@@H](C(=O)OC)[C@@H]2N1C(=O)CC (mixture of isomers) | . | -4.5 | . | . | -2.3 | .
O=C1NC(=O)N(Cc2ccccc2)C(=O)/C1=C/C=C/c1ccco1 | 27.4 | 64.7* | 86.8* | 1.7 | 13.8 | 58.7
CCOc1ccc(-c2cc(C)[n+](CCO)c(-c3ccc(OCC)cc3)c2)cc1 | 92.3* | 14.1 | -2.0 | -12.9 | -11.0 | 16.0
O=C(Cc1ccccn1)N1CC2(C1)[C@@H](c1ccccc1)[C@@H](CO)N2Cc1ccccn1 | -2.0 | 0.3 | . | . | 10.5 | .
CC[n+]1c(-c2ccccc2)c2cc(N)ccc2c2ccc(N)cc21 | 110.5* | 12.7 | -66.5 | 0.1 | 38.7 | 39.7
CC(C)c1ccc(N2C(=O)NC(=O)/C(=C\C=C\c3ccco3)C2=O)cc1 | -1.5 | 73.7* | . | . | -1.9 | .
CC(=O)OC1C(O)C(C)OC(OC2C(OC(=O)C3CCC4C(C3)OC3(CC(OC(=O)/C=C/c5ccccc5)C(C)CO3)C43CO3)OC(C)C(O)C2OC(C)=O)C1O (stereo unspecified) | 104.0* | 36.3 | 90.3* | -22.8 | 99.2* | 96.5*
O=C(Cc1ccccn1)N1CCCCN2[C@@H](CO)[C@@H](c3ccc(-c4ccc(F)cc4)cc3)[C@@H]2C1 | 89.2* | 5.5 | . | . | 0.6 | .
COC(=O)[C@@H]1[C@@H](CO)[C@@H]2Cn3c(ccc(C4=CCCCC4)c3=O)[C@H]1N2CC1CCCC1 | . | -3.8 | . | . | -4.8 | .
CC(C)n1c(O)c(C2c3cc(Cl)ccc3Oc3[nH]c(=O)n(C(C)C)c(=O)c32)c(=O)[nH]c1=O (stereo unspecified) | . | . | 91.4* | 1.0 | . | 79.0
C[n+]1c(-c2ccccc2)cc(-c2ccc(O)cc2)cc1-c1ccccc1 | 3.7 | 4.1 | 5.9 | -1.6 | 7.4 | 13.6
COC(=O)[C@@H]1[C@@H](CO)[C@@H]2Cn3c(ccc(C4=CCCCC4)c3=O)[C@H]1N2Cc1ccccc1OC | 7.0 | -2.9 | . | . | -1.9 | .
SMILES | PAX8 reporter | EWS-Fli inh | CF NFkB block | KKLEB tox | LGR2 inh | Shn3 3UTR inh
O=C1CC[C@@]2(O)[C@H]3Cc4ccc(O)c5c4[C@@]2(CCN3CC2CC2)C1O5 (stereo partly specified) | . | -6.9 | . | . | 5.8 | .
COC(=O)c1nc(-c2ccc3c(n2)C(=O)C(N)=C(OC)C3=O)c(N)c(-c2ccc(OC)c(OC)c2O)c1C | 17.2 | -33.9 | 88.7* | -28.2 | 0.5 | 46.5
CCn1nc(-c2cccs2)nc2c(=O)n(C)c(=O)nc1-2 | . | . | 97.9* | -89.4* | . | 97.1*
COc1ccc(OC(=O)N(C)C[C@H]2OCc3ccccc3-c3c(n(C)c4ccccc34)C(=O)N([C@@H](C)CO)C[C@@H]2C)cc1 | 33.2 | 1.9 | . | . | 13.0 | .
C[C@@H]1CN([C@H](C)CO)C(=O)c2c(c3ccccc3n2C)-c2ccccc2CO[C@H]1CN(C)C(=O)Oc1ccccc1 | -6.7 | . | . | . | 17.3 | .
O=C(Cc1ccccc1)N1CCCCN2[C@H](C1)[C@@H](c1ccc(C#Cc3ccccc3)cc1)[C@@H]2CO | 15.1 | . | . | . | 18.1 | .
CCOP(=O)(OCC)OCC | . | -2.7 | -12.1 | -1.0 | -23.0 | 3.4
c1ccc2c(c1)[IH]c1ccccc1-2 | 64.4* | 30.9 | -49.0 | -0.2 | -9.4 | 91.4*
COC(=O)[C@H]1[C@H](CO)[C@H]2Cn3c(cccc3=O)[C@@H]1N2Cc1nccs1 | -1.1 | 2.2 | . | . | -1.5 | .
CC(=O)OC1C(=O)OCC23CCC4(C)OC4C2OC2CC(OC(=O)C=CC=CC(=O)OCCC1C)C3(C)C21CO1 (stereo unspecified) | 103.2* | 49.8 | 93.0* | -55.1* | 104.6* | 93.7*
O=[N+]([O-])c1ccccc1-c1cc(-c2ccccc2)cc(-c2ccccc2)[n+]1Cc1ccccc1Cl | 86.1* | 51.5* | . | . | 39.6 | .
COc1ccc(OC(=O)N(C)C[C@H]2OCc3ccccc3-c3c(n(C)c4ccccc34)C(=O)N([C@@H](C)CO)C[C@H]2C)cc1 | 6.4 | 17.0 | . | . | -7.4 | .
CC=Cc1ccc2n(c1=O)C[C@@H]1[C@@H](CO)[C@H](C(=O)OC)[C@H]2N1CC1CCOCC1 (mixture of isomers) | -1.2 | -13.1 | . | . | 4.0 | .
CCOc1ccc(-n2c(-c3cccs3)nc3ccccc3c2=O)cc1 | 4.8 | 2.0 | 7.9 | -10.9 | 4.8 | 20.9
CC(=O)OC(C)(C)/C=C/C(=O)C(C)(O)C1[C@H](O)C[C@@]2(C)C3CC=C4C(CC[C@@H](O)C4(C)C)[C@]3(CO)C(=O)C[C@]12C (stereo partly specified) | 112.1* | -5.6 | 91.3* | -92.1* | 73.2* | 70.4
COc1cc(C(=O)Nc2ccc(Br)cc2C(=O)c2ccccc2Cl)cc(OC)c1OC | -7.4 | 11.5 | 23.7 | -50.5* | 9.4 | 4.4

Bioassay records from PubChem.
